The full data set covers some 7,900 targets. This sample favours those with a hit. About 0.6% of all pairs of compound and target were hits. A number with no mark means an inactive call.
Assays:
Assay in all cases: log2 fold change, soluble protein after heating vs DMSO (PISA); higher = thermal stabilisation; K562 cells, 10 uM, 30 min; active = over 0.2 and 3.5 SD of the protein, either way, in both replicates (recomputed)
[1] = compound: C1COCCN1CCN2C3=CC=CC=C3N=C2NC(=O)C4=CC(=CC=C4)[N+](=O)[O-] [IRAK-1-4 Inhibitor I]
Method in brief: (§1)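 K562 cells at 2×10^6 cells/mL were given 10 μM compound for 30 min. Aliquots then went through 3 min of heating across 48°C-58°C, were pooled, and were extracted in PBS with 0.5% NP-40 at 4°C, and the supernatant after 21,000xg for 90 min was quantified by TMTpro 16plex LC-MS/MS with channel sums equalised. Thermal stability relative to control samples, from duplicates, is given as log2 fold change.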

[2] = compound: C=CC(=O)N1CCC[C@@H](n2nc(-c3ccc(Oc4ccccc4)cc3)c3c(N)ncnc32)C1 [ibrutinib]
Method in brief: as §1

[3] = compound: CC(=O)c1cnc2ccc(-c3cc(Cl)c(O)c(Cl)c3)nc2c1N[C@H]1CC[C@H](CN(C)C)CC1
Method in brief: as §1

[4] = compound: CC(C)(C)Cn1c(N)nc2ccc(-c3[nH]c(C(C)(C)C)nc3-c3ccc(F)cc3)nc21 [ralimetinib]
Method in brief: as §1

[5] = compound: CC(C)(O)CC(=O)NCCn1ccc2ncnc(Nc3ccc(Oc4cccc(C(F)(F)F)c4)c(Cl)c3)c21
Method in brief: as §1

[6] = compound: CC(C)C1=C2N=C(C=C(N2N=C1)NCC3=CC=CC=C3)NCCCCCCN
Method in brief: as §1

[7] = compound: CC(C)C[C@@H](C=O)NC(=O)[C@H](CC(C)C)NC(=O)[C@H](CC(C)C)NC(=O)OCc1ccccc1
Method in brief: as §1

[8] = compound: CC(C)N(C[C@H]1O[C@@H](n2cnc3c(N)ncnc32)[C@H](O)[C@@H]1O)[C@H]1C[C@@H](CCc2nc3cc(C(C)(C)C)ccc3[nH]2)C1 [pinometostat]
Method in brief: as §1

[9] = compound: CC1=C(C(CC(=O)N1)C2=CC=C(C=C2)C(F)(F)F)C(=O)NC3=C(C=C4C(=C3)C=NN4)F
Method in brief: as §1

[10] = compound: CC1=C(C2=C(C=C1)C(=O)C3=CC=CC=C3N2CCCN)C
Method in brief: as §1

[11] = compound: CC1=C(C=C(C=C1)NC(=O)C2=CC(=CC=C2)C(C)(C)C#N)NC3=CC4=C(C=C3)N=CN(C4=O)C
Method in brief: as §1

[12] = compound: CC1=C(C=C(C=C1)NC(=O)C2=CC(=CC=C2)N(C)C)NC(=O)C3=CC=C(C=C3)O
Method in brief: as §1

[13] = compound: CC1=CC=C(C=C1)SC2=C3C=C(SC3=CN=C2)C(=O)N
Method in brief: as §1

[14] = compound: CC1=NC(=CC=C1)C2=C(N=C(N2)C(C)(C)C)C3=CC4=NC=CN=C4C=C3
Method in brief: as §1

[15] = compound: CCCCN(Cc1ccc(C(=O)NO)cc1)C(=O)Nc1ccccc1 [Nexturastat A]
Method in brief: as §1

[16] = compound: CCCS(=O)(=O)Nc1ccc(F)c(C(=O)c2c[nH]c3ncc(-c4ccc(Cl)cc4)cc23)c1F [vemurafenib]
Method in brief: as §1

[17] = compound: CCCS(=O)(=O)Nc1ccc(F)c(C(=O)c2c[nH]c3ncc(Cl)cc23)c1F
Method in brief: as §1

[18] = compound: CCCc1cc(C)[nH]c(=O)c1CNC(=O)c1cc(-c2ccnc(N3CCN(C)CC3)c2)cc2c1cnn2C(C)C
Method in brief: as §1

[19] = compound: CCN(CC)Cc1ccc2cc(COC(=O)Nc3ccc(C(=O)NO)cc3)ccc2c1 [givinostat]
Method in brief: as §1

[20] = compound: CCN(CCCOc1ccc2c(Nc3cc(CC(=O)Nc4cccc(F)c4)[nH]n3)ncnc2c1)CCOP(=O)(O)O [barasertib]
Method in brief: as §1

Chain of UniProt Q9HBU6 (Q9HBU6 whole entry, looked up): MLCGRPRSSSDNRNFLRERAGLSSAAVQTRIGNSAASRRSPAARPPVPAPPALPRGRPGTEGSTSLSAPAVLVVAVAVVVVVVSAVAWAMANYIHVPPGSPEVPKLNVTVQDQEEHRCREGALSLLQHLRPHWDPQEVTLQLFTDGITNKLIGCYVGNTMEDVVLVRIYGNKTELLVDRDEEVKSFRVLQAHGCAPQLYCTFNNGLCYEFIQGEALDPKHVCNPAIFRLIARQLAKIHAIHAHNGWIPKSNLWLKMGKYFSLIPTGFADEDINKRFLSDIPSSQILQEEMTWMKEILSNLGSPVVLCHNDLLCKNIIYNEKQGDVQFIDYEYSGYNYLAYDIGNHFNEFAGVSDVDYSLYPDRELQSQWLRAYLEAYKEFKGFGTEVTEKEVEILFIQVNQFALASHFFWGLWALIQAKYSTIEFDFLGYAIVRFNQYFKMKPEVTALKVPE
Chain of UniProt Q8N5C7 (Q8N5C7 whole entry, looked up): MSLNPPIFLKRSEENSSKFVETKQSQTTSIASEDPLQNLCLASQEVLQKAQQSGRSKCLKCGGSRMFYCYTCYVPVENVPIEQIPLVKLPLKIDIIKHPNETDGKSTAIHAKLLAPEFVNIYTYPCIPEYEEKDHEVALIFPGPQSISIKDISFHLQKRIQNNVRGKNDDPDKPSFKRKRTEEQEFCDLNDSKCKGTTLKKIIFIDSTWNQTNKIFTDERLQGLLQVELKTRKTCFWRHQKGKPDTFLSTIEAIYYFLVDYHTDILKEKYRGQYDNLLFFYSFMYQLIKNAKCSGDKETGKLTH
Chain of UniProt Q9UBQ6 (Q9UBQ6 whole entry, looked up): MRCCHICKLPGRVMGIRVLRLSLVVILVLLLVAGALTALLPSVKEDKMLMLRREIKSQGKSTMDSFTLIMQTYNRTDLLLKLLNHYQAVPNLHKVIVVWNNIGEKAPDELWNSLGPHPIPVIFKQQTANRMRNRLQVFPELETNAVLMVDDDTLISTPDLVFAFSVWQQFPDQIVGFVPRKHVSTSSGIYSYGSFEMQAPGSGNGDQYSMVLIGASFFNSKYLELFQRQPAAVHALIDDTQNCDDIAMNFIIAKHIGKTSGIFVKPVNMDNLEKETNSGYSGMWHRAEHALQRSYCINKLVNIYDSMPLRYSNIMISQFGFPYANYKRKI
Chain of UniProt Q5QJE6 (Q5QJE6 whole entry, looked up): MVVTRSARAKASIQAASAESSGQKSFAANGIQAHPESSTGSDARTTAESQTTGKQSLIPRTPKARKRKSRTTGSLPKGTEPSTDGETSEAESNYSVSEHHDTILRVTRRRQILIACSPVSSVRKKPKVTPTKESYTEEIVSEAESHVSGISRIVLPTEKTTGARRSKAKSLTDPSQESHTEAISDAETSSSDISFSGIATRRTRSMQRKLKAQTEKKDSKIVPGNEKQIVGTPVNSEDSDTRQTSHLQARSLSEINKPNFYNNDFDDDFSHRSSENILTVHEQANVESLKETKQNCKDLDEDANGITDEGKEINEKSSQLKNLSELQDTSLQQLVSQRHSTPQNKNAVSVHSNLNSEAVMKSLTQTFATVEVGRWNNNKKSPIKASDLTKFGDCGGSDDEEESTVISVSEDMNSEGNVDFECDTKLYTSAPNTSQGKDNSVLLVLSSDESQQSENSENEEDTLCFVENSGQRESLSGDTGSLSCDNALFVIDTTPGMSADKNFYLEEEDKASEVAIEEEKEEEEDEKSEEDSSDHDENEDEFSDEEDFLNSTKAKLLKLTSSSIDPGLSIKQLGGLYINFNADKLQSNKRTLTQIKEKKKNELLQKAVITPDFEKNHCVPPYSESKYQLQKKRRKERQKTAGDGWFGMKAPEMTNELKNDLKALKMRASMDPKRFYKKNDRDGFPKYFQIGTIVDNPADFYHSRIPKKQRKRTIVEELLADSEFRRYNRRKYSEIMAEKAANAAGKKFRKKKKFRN
Chain of UniProt Q16254 (Q16254 whole entry, looked up): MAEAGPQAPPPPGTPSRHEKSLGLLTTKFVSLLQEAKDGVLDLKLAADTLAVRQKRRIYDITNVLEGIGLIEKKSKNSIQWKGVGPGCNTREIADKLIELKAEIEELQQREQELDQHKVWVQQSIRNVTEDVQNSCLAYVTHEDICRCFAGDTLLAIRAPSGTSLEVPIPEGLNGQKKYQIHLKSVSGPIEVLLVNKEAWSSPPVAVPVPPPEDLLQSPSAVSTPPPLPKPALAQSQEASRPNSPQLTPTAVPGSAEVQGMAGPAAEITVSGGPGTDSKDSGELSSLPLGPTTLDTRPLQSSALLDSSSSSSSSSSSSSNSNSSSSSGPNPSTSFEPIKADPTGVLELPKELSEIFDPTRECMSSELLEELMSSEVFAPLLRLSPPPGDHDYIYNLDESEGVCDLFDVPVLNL
Chain of UniProt P60842 (P60842 whole entry, looked up): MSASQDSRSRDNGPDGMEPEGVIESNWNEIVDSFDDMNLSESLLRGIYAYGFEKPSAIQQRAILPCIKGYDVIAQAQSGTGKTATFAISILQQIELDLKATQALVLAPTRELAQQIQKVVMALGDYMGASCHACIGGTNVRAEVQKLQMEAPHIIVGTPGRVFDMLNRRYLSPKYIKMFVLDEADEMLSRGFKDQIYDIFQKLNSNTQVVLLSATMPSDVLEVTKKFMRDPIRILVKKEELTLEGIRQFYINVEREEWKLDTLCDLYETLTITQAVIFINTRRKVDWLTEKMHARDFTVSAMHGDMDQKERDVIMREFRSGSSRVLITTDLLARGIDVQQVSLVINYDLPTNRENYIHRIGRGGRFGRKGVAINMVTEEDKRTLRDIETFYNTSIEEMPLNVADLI
Chain of UniProt Q9BPY3 (Q9BPY3 whole entry, looked up): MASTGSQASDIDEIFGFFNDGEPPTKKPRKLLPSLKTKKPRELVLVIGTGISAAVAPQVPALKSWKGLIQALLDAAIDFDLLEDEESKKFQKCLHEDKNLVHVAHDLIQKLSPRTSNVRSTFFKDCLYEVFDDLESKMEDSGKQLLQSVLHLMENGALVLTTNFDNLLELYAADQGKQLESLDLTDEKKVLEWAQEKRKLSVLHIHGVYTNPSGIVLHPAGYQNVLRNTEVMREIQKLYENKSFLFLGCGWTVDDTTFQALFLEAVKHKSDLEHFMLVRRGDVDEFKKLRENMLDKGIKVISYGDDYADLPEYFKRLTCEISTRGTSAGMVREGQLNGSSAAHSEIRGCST
Chain of UniProt Q9GZT9 (Q9GZT9 whole entry, looked up): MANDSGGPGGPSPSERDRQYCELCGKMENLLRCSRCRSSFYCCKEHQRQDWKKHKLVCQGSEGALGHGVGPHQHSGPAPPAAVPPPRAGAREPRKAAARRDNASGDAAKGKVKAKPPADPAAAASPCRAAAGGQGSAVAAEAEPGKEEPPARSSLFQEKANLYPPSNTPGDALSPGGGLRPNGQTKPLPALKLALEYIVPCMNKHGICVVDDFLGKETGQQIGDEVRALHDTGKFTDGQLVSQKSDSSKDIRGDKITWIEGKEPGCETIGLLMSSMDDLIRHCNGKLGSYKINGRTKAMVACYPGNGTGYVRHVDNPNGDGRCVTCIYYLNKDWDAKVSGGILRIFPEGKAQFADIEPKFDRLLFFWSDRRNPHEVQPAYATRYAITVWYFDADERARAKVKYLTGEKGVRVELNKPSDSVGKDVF
Chain of UniProt O60610 (O60610 whole entry, looked up): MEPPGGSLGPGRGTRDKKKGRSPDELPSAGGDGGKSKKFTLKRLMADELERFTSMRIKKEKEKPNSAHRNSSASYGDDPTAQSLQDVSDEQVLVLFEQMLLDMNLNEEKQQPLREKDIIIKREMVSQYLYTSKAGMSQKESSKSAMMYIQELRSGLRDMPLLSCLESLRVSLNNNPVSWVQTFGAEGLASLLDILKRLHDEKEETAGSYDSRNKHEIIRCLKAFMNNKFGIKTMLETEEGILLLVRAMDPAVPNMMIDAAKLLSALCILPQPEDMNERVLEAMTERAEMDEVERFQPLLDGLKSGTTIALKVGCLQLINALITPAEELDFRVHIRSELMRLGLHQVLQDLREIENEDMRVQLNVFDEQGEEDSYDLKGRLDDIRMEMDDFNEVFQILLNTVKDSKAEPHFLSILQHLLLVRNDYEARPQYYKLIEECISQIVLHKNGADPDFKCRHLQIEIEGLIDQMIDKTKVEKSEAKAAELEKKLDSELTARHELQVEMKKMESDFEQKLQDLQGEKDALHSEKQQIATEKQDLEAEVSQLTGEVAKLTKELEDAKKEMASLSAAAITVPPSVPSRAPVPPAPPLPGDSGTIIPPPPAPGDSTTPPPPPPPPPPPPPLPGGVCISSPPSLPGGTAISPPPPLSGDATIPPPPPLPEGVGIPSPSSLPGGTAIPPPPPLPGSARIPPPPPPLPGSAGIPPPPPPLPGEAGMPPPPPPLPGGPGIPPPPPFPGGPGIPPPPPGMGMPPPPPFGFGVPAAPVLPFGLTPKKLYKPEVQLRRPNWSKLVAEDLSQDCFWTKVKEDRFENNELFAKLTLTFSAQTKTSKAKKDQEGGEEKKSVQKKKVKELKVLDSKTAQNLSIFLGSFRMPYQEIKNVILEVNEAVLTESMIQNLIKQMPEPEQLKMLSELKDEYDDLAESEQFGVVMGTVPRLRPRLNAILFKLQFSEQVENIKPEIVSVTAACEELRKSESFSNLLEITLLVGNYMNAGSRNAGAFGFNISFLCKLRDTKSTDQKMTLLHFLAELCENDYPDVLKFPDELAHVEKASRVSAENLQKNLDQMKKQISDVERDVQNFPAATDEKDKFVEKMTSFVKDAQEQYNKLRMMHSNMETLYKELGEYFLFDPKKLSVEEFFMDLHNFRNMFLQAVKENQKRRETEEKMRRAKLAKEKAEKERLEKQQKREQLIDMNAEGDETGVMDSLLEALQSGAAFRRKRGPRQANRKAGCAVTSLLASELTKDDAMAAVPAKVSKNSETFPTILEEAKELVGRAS
Chain of UniProt P24534 (P24534 whole entry, looked up): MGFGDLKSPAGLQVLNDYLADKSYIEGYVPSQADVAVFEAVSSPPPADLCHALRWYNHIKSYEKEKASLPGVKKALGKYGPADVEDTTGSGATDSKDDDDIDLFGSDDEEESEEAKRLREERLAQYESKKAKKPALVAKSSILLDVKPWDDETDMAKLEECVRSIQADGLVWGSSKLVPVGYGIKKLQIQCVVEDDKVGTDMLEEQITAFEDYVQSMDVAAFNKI

Target | log2 fold change [1] | log2 fold change [2] | log2 fold change [3] | log2 fold change [4] | log2 fold change [5] | log2 fold change [6] | log2 fold change [7] | log2 fold change [8] | log2 fold change [9] | log2 fold change [10] | log2 fold change [11] | log2 fold change [12] | log2 fold change [13] | log2 fold change [14] | log2 fold change [15] | log2 fold change [16] | log2 fold change [17] | log2 fold change [18] | log2 fold change [19] | log2 fold change [20]
EIF4A1 (UniProt P60842) | -0.008 | -0.022 | -0.131 | 0.026 | -0.151 | -0.124 | -0.001 | 0.016 | -0.011 | 0.017 | 0.106 | -0.017 | 0.061 | 0.049 | -0.115 | 0.055 | 0.089 | 0.151 | 0.06 | 0.026
DPH5 isoform 5 (UniProt Q9H2P9) | 0.036 | 0.025 | -0.01 | -0.018 | -0.053 | 0.045 | -0.071 | -0.009 | 0.022 | 0.027 | 0.009 | -0.01 | 0.046 | 0.042 | -0.079 | -0.041 | 0.087 | -0.045 | -0.105 | -0.006
DNAJC19 (UniProt Q96DA6) | 0.045 | 0.024 | 0.038 | 0.029 | -0.054 | -0.153 | -0.006 | -0.013 | 0.016 | 0.023 | -0.02 | 0.001 | 0.043 | 0.069 | -0.121 | 0.003 | 0.035 | -0.013 | 0.005 | 0.007
DNTTIP2 (UniProt Q5QJE6) | -0.027 | 0.045 | -0.265 | 0.089 | 0.046 | -0.234 | 0.046 | 0.266 | -0.017 | -0.975 (active) | 0.033 | 0.028 | -0.087 | -0.061 | 0.151 | -0.015 | -0.064 | -0.1 | 0.057 | -0.062
E2F4 (UniProt Q16254) | -0.025 | -0.009 | -0.073 | 0.011 | -0.072 | -0.167 | 0.038 | 0.001 | 0 | -0.119 | 0.031 | 0.011 | 0.087 | 0.079 | 0.034 | -0.001 | 0.02 | 0.021 | 0.05 | 0.054
DTWD1 (UniProt Q8N5C7) | 0.043 | 0.014 | 0.076 | 0 | -0.022 | 0.161 | -0.021 | -0.026 | -0.109 | 0.136 | 0.05 | -0.042 | 0.023 | 0.081 | -0.072 | 0.115 | -0.013 | 0.036 | -0.172 | -0.027
EBNA1BP2 (UniProt Q99848) | -0.143 | -0.013 | 0.013 | 0.27 | 0.124 | 0.213 | -0.026 | 0.439 | 0.006 | -1.4 (active) | -0.014 | -0.033 | -0.07 | -0.153 | 0.438 | -0.042 | 0.004 | 0.113 | 0.174 | -0.187
FAM118B (UniProt Q9BPY3) | 0.039 | 0.073 | -0.118 | 0.051 | -0.199 | -0.145 | 0.065 | -0.024 | 0.014 | 0.042 | 0 | 0.03 | 0.037 | 0.055 | 0.099 | 0.048 | 0.003 | 0.044 | 0.063 | 0.093
ECPAS (UniProt Q5VYK3) | -0.117 | -0.09 | 0.009 | 0.082 | -0.139 | -0.094 | 0.564 (active) | 0.055 | 0.021 | 0.092 | 0.008 | -0.06 | 0.016 | 0.02 | 0.049 | 0.084 | 0.059 | 0.051 | 0.118 | 0.037
EXTL2 (UniProt Q9UBQ6) | -0.018 | 0.019 | -0.073 | -0.061 | 0.062 | 0.01 | 0.041 | 0 | 0.021 | 0.12 | 0.072 | -0.003 | -0.017 | -0.003 | -0.163 | -0.002 | -0.031 | -0.043 | -0.039 | -0.053
ETNK1 (UniProt Q9HBU6) | 0.035 | -0.05 | 0.044 | -0.017 | -0.205 | 0.087 | 0.043 | 0.019 | -0.015 | 0.079 | 0.241 | -0.054 | 0.022 | 0.02 | -0.177 | 0.006 | 0.172 | -0.076 | 0.042 | 0.005
DBNL isoform 3 (UniProt Q9UJU6) | -0.075 | -0.122 | 0.006 | -0.015 | -0.132 | -0.136 | -0.007 | -0.044 | -0.02 | -0.066 | -0.051 | -0.019 | 0.011 | 0.113 | -0.082 | 0.07 | 0.1 | -0.006 | 0.036 | 0.045
EGLN1 (UniProt Q9GZT9) | 0.016 | -0.054 | -0.027 | -0.034 | -0.01 | -0.083 | 0.018 | 0.045 | -0.002 | -0.029 | -0.14 | 0.009 | -0.013 | 0.048 | -0.096 | -0.007 | 0.006 | 0.017 | -0.191 | 0.066
EEF1B2 (UniProt P24534) | -0.01 | -0.054 | 0.009 | 0.003 | 0.011 | -0.069 | 0.04 | 0.001 | -0.027 | 0.047 | 0.024 | -0.025 | -0.007 | 0.031 | 0.031 | 0.024 | 0.02 | -0.009 | 0.023 | 0.055
DIAPH1 (UniProt O60610) | -0.128 | -0.061 | 0.072 | 0.168 | 0 | -0.373 (active) | 0.07 | 0.213 | -0.017 | -0.08 | 0.018 | -0.05 | 0.025 | -0.049 | 0.19 | 0.041 | 0.062 | 0.08 | 0.051 | 0.077
EXOC8 (UniProt Q8IYI6) | -0.094 | -0.001 | 0.014 | 0.049 | -0.128 | -0.317 (active) | -0.032 | 0.051 | 0.026 | -0.002 | 0.035 | -0.085 | 0.037 | 0.016 | -0.087 | 0.048 | 0.01 | -0.091 | 0.028 | 0.048
